The whole screen tested about 350,000 compounds, of which about 1,300 (0.37%) were called active. Rule as the data show it: active = response mostly above about 7.3% (no sharp cut-off); inactive = mostly below about 5.4%. Only a selection was taken, and actives are over-represented in it overall.

We go through 94 compounds from PubChem BioAssay AID504577 (NMMLSC, 2011).

This test can be described thus: regulators of yeast V-ATPase proton pumping, primary screen, pHLuorin cytosolic pH fluorescence (AID 504577). The following applies: S. cerevisiae, at 10 µM, active compounds read high.
On to `Cc1cc(=O)n2nc(N3CCCC3C(=O)NCCCN3CC(C)CC(C)C3)sc2n1` (centres undefined), for which the response is -2.96% (inactive).

Turning to `CCCCC(CC(C)O)c1n[nH]c(=S)n1-c1ccccc1` (centres undefined), the response was 3.53% (inactive).

`Cc1cc(=O)[nH]c(N/N=C/c2c(C)nn(-c3ccccc3Cl)c2Cl)n1`: the response is 8.62% (active).

For `CC(=O)Nc1c2c(nn1-c1ccc(C)cc1C)CS(=O)C2` (centres undefined), the response is -4.1% (inactive).

In the case of `COCCN(Cc1ccccc1)C(=O)Cc1ccc(S(=O)(=O)N2CCOCC2)s1`, the response was 0.76% (inactive).

For the compound `Cc1cc(=O)oc2c(C)c(OCC(=O)NCCN3CCOCC3)ccc12`, the response is 1.98% (inactive).

On to `COc1ccc(N2C(=O)C(CC(=O)Nc3ccccc3)N(Cc3ccc(OC)c(OC)c3)C2=O)cc1` (centres undefined), for which the response is 0.01% (inactive).

Regarding `O=C(C1=C[C@H](c2coc3ccccc3c2=O)C[C@H](OCc2ccc(CO)cc2)O1)N1CCN(Cc2ccccc2)CC1`, the response was 2.61% (inactive).

Take `Nc1ccc(C(=O)NCc2ccccc2)cc1`: the response is 14.4% (active).

With `COc1ccc(NS(=O)(=O)c2ccc(F)cc2F)cn1`, the response is -2.01% (inactive).

For `Cc1cc(C(=O)Nc2nnc(C3CC3)s2)c(C)s1`, the response was 3.66% (inactive).

Consider `O=C(Nc1ccc(N2CCOCC2)cc1)c1ccc(-c2ccccc2[N+](=O)[O-])o1`, for which the response is -1.06% (inactive).

Consider `CC(C)=CCCC1(C)C=Cc2c(ccc3c2[nH]c2cc(O)c(C)cc23)O1` (centres undefined), for which the response was -1.63% (inactive).

In the case of `Cc1cc(C(F)(F)F)nn1CC(=O)N1CCCC1`, the response was 6.02% (inactive).

`O=C(COc1ncnc2c(Cl)cc(Cl)cc12)N1CCN(S(=O)(=O)c2ccccc2)CC1`: the response is 2.02% (inactive).

For `COc1cccc(OC)c1C(=O)OCC(=O)/C(C#N)=C(\C)N`, the response is 6.97% (active).

For `O=C(CSc1nnc2ccc(-c3ccncc3)nn12)N1CCCCC1`, the response is 2.79% (inactive).

As to `CN(C)S(=O)(=O)c1ccc(N2CCCC2=O)c([N+](=O)[O-])c1`, the response is -0.02% (inactive).

Consider `COCCNc1nc2nonc2nc1N(C)Cc1ccc(C)cc1`, for which the response is -1.45% (inactive).

For the compound `CN(CC(=O)NCC(c1ccccc1)N1CCCC1)S(=O)(=O)c1ccc(Cl)cc1` (centres undefined), the response is -3.93% (inactive).

For the compound `OC(COc1cccc2ccccc12)CN1CCN(c2ccccn2)CC1` (centres undefined), the response was 16.7% (active).

For the compound `Brc1cnc(N2CCCC2)nc1N1CCCCC1`, the response was -0.57% (inactive).

Consider `CC(OC(=O)c1cccc(S(=O)(=O)N2CCOCC2)c1)C(=O)NCC1CCCCC1` (centres undefined), for which the response is 0.69% (inactive).

On to `COc1ccc(C(=O)NC2CC2)cc1OC1CCN(Cc2ccc(SC)cc2)CC1`, for which the response is -0.55% (inactive).

Turning to `CCOC(=O)CC1COCCN1C(=O)c1cc(COc2ccc(F)c(F)c2)on1` (centres undefined), the response is 0.12% (inactive).

As to `Cc1ccc(C(=O)Nc2nc3ccc(Cl)cc3s2)o1`, the response is 20.1% (active).

Take `COc1ccc(NC(=O)CCC(=O)Nc2nnc(C3CCCCC3)s2)cc1`: the response was -2.38% (inactive).

For the compound `CC(=O)NNC(=O)c1csc(Cc2c(Cl)sc3ccc(Cl)cc23)n1`, the response is -1.89% (inactive).

For the compound `COC(=O)C(C)n1cnc2c(nnn2-c2cccc(Cl)c2)c1=O` (centres undefined), the response was 16.6% (active).

Turning to `Nc1c(-c2cccc(Cl)c2)cnn1-c1cccc([N+](=O)[O-])c1`, the response is 0.43% (inactive).

With `O=C(C1=C[C@H](c2ccc(C(F)(F)F)cc2)C[C@H](OCc2ccc(CO)cc2)O1)N1CCN(Cc2ccccc2)CC1`, the response is 3.16% (inactive).

In the case of `CCOC(=O)C(C)n1cnc2c(nnn2-c2cccc(OC)c2)c1=O` (centres undefined), the response is 1.26% (inactive).

As to `CCCC[C@@H]1CN=C(N)N1CCc1cccc(F)c1`, the response is 0.99% (inactive).

As for `COc1ccc(CN2CCCC(C(=O)c3ccc(Cl)cc3)C2)cc1Cn1cncn1` (centres undefined), the response is -2.81% (inactive).

Consider `Cc1cc(=O)c2ccc(NC(=O)c3ccccc3)cc2[nH]1`, for which the response is 8.54% (active).

`CCCSc1ccc([C@H]2N[C@@](Cc3ccccc3)(C(=O)OC)[C@H]3C(=O)N(C)C(=O)[C@@H]23)cc1`: the response is -2.76% (inactive).

Regarding `COc1ccc(N2CCN(C(=O)CCNC(=O)c3ccc(Br)cc3)CC2)cc1`, the response was -3.69% (inactive).

With `C/C(N)=C(/C#N)C(=O)COC(=O)C1=NN(c2ccccc2)C(=O)CC1`, the response was 1.14% (inactive).

With `CSc1sc(C)cc1C1C(C#N)=C(N)N(c2cccnc2)C2=C1C(=O)CCC2` (centres undefined), the response is -0.16% (inactive).

For the compound `CNC(=O)c1csc(Cc2c(Cl)sc3ccc(Cl)cc23)n1`, the response is 12.4% (active).

With `C[n+]1ccc(C(=O)NCc2ccccc2)cc1`, the response is 4.19% (inactive).

Take `Cc1cc(C(C)(C)C)cc(S(=O)(=O)Nc2ccc(C(=O)O)cc2)c1C`: the response was -1.72% (inactive).

As for `CSc1nc2ccccc2cc1/C=C(\C#N)c1ccc(Cl)cc1Cl`, the response is -2.01% (inactive).

For `CC(CNC(=O)c1ccc(N)cc1)NC(=O)c1ccc(N)cc1` (centres undefined), the response was -1.34% (inactive).

Consider `COc1cc(=O)[nH]c(=O)n1C(=O)Cc1ccccc1`, for which the response is -1.96% (inactive).

On to `Cc1ccc(NC(=O)CSc2sc3c(O)cc(=O)[nH]c3c2C#N)cc1C`, for which the response was 2.04% (inactive).

With `COc1ccc(/C=N/NC(=O)Cn2cc(C(F)(F)F)ccc2=O)cc1`, the response is -4.67% (inactive).

Consider `O=C(CSc1nc2ccccc2c(=O)n1CCCO)N1CCc2ccccc21`, for which the response was 1.92% (inactive).

Regarding `CCN(CC)C(=O)C1=C(C)N(Cc2ccc(OC)cc2)C(=O)C(CC(=O)NCCCCc2ccccc2)C1` (centres undefined), the response was 2.59% (inactive).

As for `O=C1NC(c2ccc(-c3ccccc3[N+](=O)[O-])o2)C(C(=O)c2ccc(Cl)cc2)C(O)(C(F)(F)F)N1` (centres undefined), the response is -0.4% (inactive).

Take `CCCCC1(C(=O)OCC)NC(c2ccc(O)cc2)C2C(=O)N(c3ccccc3)C(=O)C21` (centres undefined): the response is -2.37% (inactive).

`COc1ccc(CC(=O)Nc2c3c(nn2-c2cccc(Cl)c2)CS(=O)C3)cc1` (centres undefined): the response was 5.74% (inactive).

As for `CCSCc1nc(N)nc(NCCc2ccccc2)n1`, the response was -0.9% (inactive).

Turning to `COC(=O)c1c(-c2ccc(C)cc2)csc1N`, the response is 6.85% (active).

On to `O=C(CNC(=O)c1cc(S(=O)(=O)N2CCOCC2)ccc1N1CCCC1)Nc1ccc(F)c(F)c1`, for which the response was -1.89% (inactive).

For the compound `COC(=O)c1cc(S(=O)(=O)N2CCN(c3cc(C)ccc3C)CC2)c[nH]1`, the response was -1.19% (inactive).

Turning to `COc1ccc(CCc2nc(-c3cccs3)no2)cc1`, the response was 1.75% (inactive).

For `COc1ccc(S(=O)(=O)N2CCC(C(=O)OCC(=O)c3ccccc3)CC2)cc1[N+](=O)[O-]`, the response was -4.5% (inactive).

`COC(=O)C(C)n1cnc2c(nnn2-c2ccc(F)cc2)c1=O` (centres undefined): the response is 1.53% (inactive).

In the case of `O=C(C[C@@H]1C/C=C\CCC(=O)OC[C@@H]2CCCN2C1=O)NCCO`, the response was -3.85% (inactive).

Turning to `COC(=O)c1c(NC(=O)CN2CCN(S(=O)(=O)c3ccccc3[N+](=O)[O-])CC2)sc2c1CCC(C)C2` (centres undefined), the response is -0.77% (inactive).

On to `O=C(NC1CCN(Cc2ccccc2)CC1)c1cc(Br)c(Br)[nH]1`, for which the response was 10.4% (active).

As for `O=C1Oc2ccccc2C(=O)/C1=C/c1ccccc1O`, the response is 15.2% (active).

`OCc1nc(CO)n(Cc2ccccc2)n1`: the response is 12.8% (active).

For the compound `COc1ccc2nc(N3C(=O)C(O)=C(C(=O)c4ccco4)C3c3ccco3)sc2c1` (centres undefined), the response is -1.37% (inactive).

`COc1ccccc1CNC(=O)COc1ccc(C)nc1[N+](=O)[O-]`: the response was -0.89% (inactive).

For `O=C(Nc1ccc(S(=O)(=O)Nc2nccs2)cc1)c1cc(-c2ccncc2)nc2ccccc12`, the response is 2.45% (inactive).

Turning to `O=C(NC1CCN(Cc2ccccc2)CC1)c1ccc(Oc2cc(Cl)cc(Cl)c2)o1`, the response was 0.98% (inactive).

Consider `COc1ccc(N2CCN(C(=O)CNC(=O)c3ccc(C(C)(C)C)cc3)CC2)cc1`, for which the response is 13.9% (active).

For `COc1ccc(NC(=O)CSc2ncnc3[nH]ncc23)cc1`, the response was 8.67% (inactive).

For the compound `CC(C)(C)C(=O)COC(=O)c1cc(S(=O)(=O)N2CCCCC2)ccc1N1CCOCC1`, the response was 5.71% (inactive).

On to `O=C1C=C(c2ccc(Cl)cc2)C(=O)N1Nc1ccccc1`, for which the response was 11.6% (active).

For the compound `c1ccc(CNc2ncnc3[nH]ncc23)cc1`, the response is -0.7% (inactive).

In the case of `CC1(c2nnc(-c3ccncc3)o2)CC(c2cccnc2)=NO1` (centres undefined), the response is 0.16% (inactive).

As to `CC1=C/C(=N\OS(=O)(=O)c2ccccc2)C=CC1=O`, the response was 32.8% (active).

`O=C(CN1CCC(O)(c2cccc(C(F)(F)F)c2)CC1)NCCc1ccccc1`: the response is 0.05% (inactive).

Turning to `Cc1cc(C)n(CC(=O)Nc2ccc([N+](=O)[O-])cc2)n1`, the response is -0.28% (inactive).

In the case of `CCC(C(=O)OC)n1cnc2scc(-c3ccc(C)cc3)c2c1=O` (centres undefined), the response was -4.95% (inactive).

`Fc1cccc(CSc2nnc3ccc(-c4ccncc4)nn23)c1`: the response was 30.5% (active).

As for `Cc1cc(C#N)c(SCC(N)=O)nc1-c1ccc(F)cc1`, the response was 1.45% (inactive).

Consider `COc1cc(CN2CCCC(C(=O)c3ccc(SC)cc3)C2)cc(Cl)c1O` (centres undefined), for which the response was 13.8% (active).

With `COC(=O)c1ccc(/C=C2/C(=O)Oc3ccccc32)cc1`, the response is -0.46% (inactive).

`Cc1ccc(S(=O)(=O)Nc2ccc3c(c2)C(=O)N([C@H](C)CO)C[C@@H](C)[C@@H](CN(C)C(=O)Nc2cccc4ccccc24)O3)cc1`: the response was -0.92% (inactive).

Regarding `COc1ccc(N2CCN(C(=O)CNC(=O)c3ccc(Br)o3)CC2)cc1`, the response was 4.07% (inactive).

Turning to `O=C(c1cccs1)N1C[C@H](n2cc(C3CC3)nn2)[C@@H](O)C[C@@H]1c1ccccc1`, the response is -2.35% (inactive).

In the case of `c1ccc(-c2nnc3n2NC(c2ccc4c(c2)OCO4)S3)cc1` (centres undefined), the response was -3.32% (inactive).

For `CCC(C)[C@H](NC(=O)N1CCn2c1nc1ccccc12)C(=O)NCc1ccc(OC)cc1` (some centres undefined), the response is 4.62% (inactive).

With `CNC(=O)c1csc(-c2ccccc2)n1`, the response is -0.68% (inactive).

In the case of `Cc1nn(-c2ccccc2)c(Cl)c1/C=N/NC(=O)c1nn(C)cc1[N+](=O)[O-]`, the response was -3.82% (inactive).

With `COC(=O)c1cc(Oc2ccc(S(=O)(=O)N3CCOCC3)cc2[N+](=O)[O-])cc(C(=O)OC)c1`, the response is 13.9% (active).

Consider `Cc1ccc2nc(SCC(=O)NC3CCCC3)[nH]c2c1`, for which the response was 1.94% (inactive).

`Cc1occc1C(=O)Nc1nnc(C2CCCCC2)s1`: the response is 10% (active).

With `Nc1c(-c2ccccc2)nnn1Cc1ccccc1`, the response was -5.08% (inactive).

Consider `COc1ccccc1CNC(=O)COC(=O)c1sc(C)nc1C`, for which the response is 9.53% (active).
